Sampled rows, rich in hits. Any-hit rate of the full collection: about 10%.
G9a block: blocks human histone lysine methyltransferase G9a | Potency, µM (doses to about 102 µM), actives largely listed as inhibitors | AID 504332 | hit rate 8.8% among 350,000 | Q96KQ7 | G9a H3K9 monomethylation, AlphaScreen, 2 h; also: nearly all actives have a fitted effect of over 75% in size
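AlphaScreen read-out: biotin-H3K9 peptide (500 nM) methylation by 20 nM enzyme with 20 uM SAM, 2 h at room temperature after 15 min compound preincubation; anti-monomethyl H3K9 antibody plus donor/acceptor beads, 10 min dark.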
JMJD2A Tudor: JMJD2A Tudor domain (human) inhibition | AID 504339 | AlphaScreen JMJD2A-Tudor / H3K4me3 peptide binding | Potency, µM (series often up to 114 µM), actives largely listed as inhibitors | hit rate 4.4% among 390,000 | O75164; also: nearly all actives have a fitted effect of over 50% in size
GLS inhibitor: inhibitors of human glutaminase (GLS). hit rate 0.21% among 410,000. Potency, µM (doses to about 45.5 µM), hits mostly inhibitors. O94925. GLS enzymatic activity, qHTS titration
Target sequence (O94925 whole entry, looked up): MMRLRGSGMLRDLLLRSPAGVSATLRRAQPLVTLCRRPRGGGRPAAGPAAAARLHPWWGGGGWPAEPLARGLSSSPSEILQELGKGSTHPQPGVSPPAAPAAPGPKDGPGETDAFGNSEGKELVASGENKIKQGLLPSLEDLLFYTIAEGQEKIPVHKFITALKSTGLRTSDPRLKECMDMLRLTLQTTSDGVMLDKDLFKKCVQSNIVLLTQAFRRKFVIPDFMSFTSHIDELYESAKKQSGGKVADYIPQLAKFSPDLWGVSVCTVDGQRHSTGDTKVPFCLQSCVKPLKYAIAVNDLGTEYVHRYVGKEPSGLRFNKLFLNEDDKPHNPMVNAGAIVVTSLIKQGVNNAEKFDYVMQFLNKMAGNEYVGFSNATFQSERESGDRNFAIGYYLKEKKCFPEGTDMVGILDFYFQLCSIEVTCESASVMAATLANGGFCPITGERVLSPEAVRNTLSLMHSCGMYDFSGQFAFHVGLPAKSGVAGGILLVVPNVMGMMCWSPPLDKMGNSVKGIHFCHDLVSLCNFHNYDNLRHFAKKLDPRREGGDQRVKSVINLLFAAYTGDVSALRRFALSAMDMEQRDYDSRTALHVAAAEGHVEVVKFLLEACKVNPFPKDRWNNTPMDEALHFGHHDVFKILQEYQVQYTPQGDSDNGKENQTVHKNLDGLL
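Assay buffer: 45 mM KH2PO4 pH 8.2, 0.02% Tween-20. hKGA acts on L-glutamine (1 mM solution added); product glutamate is reported by an oxidase/peroxidase Amplex Red coupling, with fluorescence taken at baseline and 30 min.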
BAZ2B inh: inhibitors of human BAZ2B bromodomain | AlphaScreen BAZ2B-H3K14Ac peptide displacement | Potency, µM (top dose mostly 114 µM), hits mostly inhibitors | hit rate 4.4% among 360,000 | AID 504333; also: nearly all actives have a fitted effect of over 60% in size
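AlphaScreen luminescence quantifies BAZ2B engagement of H3K14Ac peptide; the protein and biotinylated peptide are both at 50 nM final, buffer PBS pH 7.4 with 0.01% Tween-20, all steps at room temperature.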
HP1b binding inh: HP1-beta chromodomain-methylated histone interaction inhibition. AlphaScreen HP1-beta / biotin-H3K9me3 peptide binding. Potency, µM (titrated, usually from 114 µM), usual class: inhibitors. hit rate 0.56% among 390,000. AID 540317; also: nearly all actives have a fitted effect of over 70% in size
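Compound inhibition of the preformed complex between 50 nM HP1-beta and 50 nM biotinylated H3K9me3 peptide was read by AlphaScreen. Buffer was PBS pH 7.4 with 0.01% Tween-20. Incubations ran 30 min at room temperature, with 10 ug/mL donor/acceptor beads.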
Each line names hits and unclear results; the compound was inactive in the other large screens. Calls follow the shape of the dose curve; as a rule, active = well fitted curve in the direction sought with a large enough effect; inconclusive = small, poorly fitted or top-dose-only effect, or another doubt; inactive = no such curve, though single readings can be large; an effect the other way counts as inactive or inconclusive.

COc1ccc(C(=O)NC(=S)Nc2nnn(C)n2)cc1	G9a block 3.5µM, JMJD2A Tudor 32µM, BAZ2B inh 50µM
O=C(CNS(=O)(=O)c1ccc([N+](=O)[O-])cc1)N/N=C/c1ccc(O)cc1O	GLS inhibitor 13µM
OCCN(CCO)c1ncnc2c1sc1nc(N3CCOCC3)c3c(c12)CCCC3	none
COc1ccc(CC(=O)N2CCOCC2)cc1	G9a block inconclusive
Cc1ccc(S(=O)(=O)NCC(=O)NCC(=O)OCc2c(F)cccc2Cl)cc1	G9a block 8.9µM
CCCN1CCN(c2ncnc3sc(C(=O)Nc4ccc(N(CC)CC)cc4C)c(C)c23)CC1	G9a block 14µM, JMJD2A Tudor 50µM, BAZ2B inh 28µM, HP1b binding inh inconclusive
CNC(=S)N/N=C/c1cn(CCOc2cccc(OC)c2)c2ccccc12	G9a block 45µM, JMJD2A Tudor inconclusive, GLS inhibitor inconclusive, BAZ2B inh inconclusive, HP1b binding inh inconclusive
Cc1nnc(N2C(=O)C(=O)/C(=C(/O)c3ccc4c(c3)OCCO4)C2c2cccc([N+](=O)[O-])c2)s1 (stereo not given)	none (no result: G9a block, JMJD2A Tudor, BAZ2B inh, HP1b binding inh)
Cc1ccc(CN2CCNC(=O)C2CC(=O)N(C)C2CCCCC2)cc1 (stereo not given)	G9a block 45µM
CCN(c1ccccc1)S(=O)(=O)c1ccc(OC)c(NC(=O)Cc2ccc(OC)c(OC)c2)c1	none
CC1(C)C(=O)Nc2ccccc2N1C(=O)COC(=O)c1cc([N+](=O)[O-])ccc1N	G9a block 20µM
CCN(CC)S(=O)(=O)c1ccc(NC(=O)CSc2nnc(-c3cccc(OC)c3)n2C)cc1	none
O=C(O)C1CC=CCC1C(=O)NNc1ccccc1 (stereo not given)	G9a block 14µM
O=C(CCNS(=O)(=O)c1ccccc1C(F)(F)F)N1CCN(S(=O)(=O)c2cccc(Cl)c2)CC1	none
CSc1ccc(C2Nc3cccc4cccc(c34)N2)cc1	JMJD2A Tudor 18µM, BAZ2B inh 50µM, HP1b binding inh 18µM
CCCCN(C)CCCNC(=O)CN1N=C(c2ccc(Cl)cc2)CCC1=O	none
CCOC(=O)C1(Cc2cccc(Cl)c2)CCCN(C(=O)c2cnn(CC)c2)C1 (stereo not given)	G9a block 25µM
CCOc1ccc(-c2nc(C#N)c(N3CCN(CC)CC3)o2)cc1	G9a block 50.1µM, JMJD2A Tudor inconclusive, BAZ2B inh inconclusive
c1ccc(-c2cc3n(c2)CCc2ccccc2-3)cc1	G9a block 3.16µM, JMJD2A Tudor inconclusive
O=C(NCC(=O)N1CCN(c2ccccc2O)CC1)c1ccco1	none
O=C(c1ncn[nH]1)N1CCN(c2nc(-c3ccccc3)cs2)CC1	G9a block inconclusive
Cc1cccc(C2Nc3cccc4cccc(c34)N2)c1	G9a block 35µM, JMJD2A Tudor inconclusive, BAZ2B inh inconclusive, HP1b binding inh inconclusive
O=c1/c(=C\c2cccnc2)sc2nc3ccccc3n12	none
COc1ccc(N2CCN(c3nc(Cl)nc(N4CCOCC4)n3)CC2)cc1	G9a block 7.94µM, JMJD2A Tudor inconclusive
S=c1nc(C2CC2)n(-c2ccccc2)[nH]1	G9a block inconclusive, JMJD2A Tudor 2.51µM
CCOC(=O)/C=C/C(=O)Nc1ccc(S(=O)(=O)Nc2cc(C)on2)cc1	G9a block 50µM
COCCCn1c(=O)c2ccccc2n2c(=S)[nH]nc12	G9a block 8.9µM, JMJD2A Tudor 10µM, HP1b binding inh inconclusive
COc1ccc2nc(C)cc(N/N=C/c3cccc(OC)c3O)c2c1	G9a block 45µM, JMJD2A Tudor 50µM, BAZ2B inh 45µM, HP1b binding inh inconclusive
Cc1ccc(S(=O)(=O)CCC(=O)N(CCN2CCOCC2)c2nc3ccccc3s2)cc1	none
COc1ccc(-n2c(SCC(N)=O)nnc2-c2cccnc2)cc1	none
CN(CC1CCCN(CCc2cccc(C(F)(F)F)c2)C1)C(=O)c1ccco1 (stereo not given)	none (no result: G9a block)
Cc1ccc2nc(SCC(=O)Nc3cc([N+](=O)[O-])ccc3F)[nH]c2c1	G9a block 25µM, BAZ2B inh inconclusive
O=C(C1CCCN(S(=O)(=O)c2ccc(F)cc2)C1)N1CCOCC1 (stereo not given)	none (no result: G9a block, BAZ2B inh)
CCOc1ccc(C2CC(c3cccc(OC)c3)Nc3nc(N)nn32)cc1 (stereo not given)	none
CCCCNC(=S)N1CCN(CC)CC1	JMJD2A Tudor 44.7µM, BAZ2B inh 50.1µM, HP1b binding inh inconclusive (no result: G9a block)
CC1=C(CC(=O)c2ccc(Cl)cc2)C(=O)c2ccccc2C1=O	G9a block inconclusive, JMJD2A Tudor 32µM, BAZ2B inh 32µM
Cc1ccc(NC(=O)Cc2c(F)cccc2Cl)cc1S(=O)(=O)N1CCOCC1	none (no result: G9a block, BAZ2B inh)
O=C(COC(=O)c1ccc2ncsc2c1)Nc1ncc(Cl)cc1Cl	G9a block inconclusive, JMJD2A Tudor inconclusive, GLS inhibitor inconclusive, BAZ2B inh 50µM
O=C(Nc1ccc(Cl)cc1)C1C2C=CC3(O2)C1C(=O)N(CCCN1CCCCC1)C3C(=O)NC1CCCCC1 (stereo not given)	G9a block 50.1µM
CCN1CCN(c2cc3c(cc2F)c(=O)c(C(=O)O)cn3C2CC2)CC1	G9a block 31.6µM, BAZ2B inh inconclusive
O=C(NC(=S)NNC(=O)c1cnccn1)c1ccc(Cl)cc1	G9a block 50µM, JMJD2A Tudor 22µM, BAZ2B inh 3.2µM
O=C(CSc1n[nH]c(-c2ccccc2)n1)Nc1ccc(F)cc1F	none
Cc1ccc2c(c1C)NC(C)CC2C (stereo not given)	G9a block 14µM, BAZ2B inh inconclusive
CN(Cc1cnccn1)C(=O)CC1C(=O)NCCN1Cc1cccc(Oc2ccccc2)c1 (stereo not given)	G9a block 50µM, BAZ2B inh inconclusive
CNc1ccccc(-c2ccc3ccccc3n2)c1=O	G9a block 89µM
CCC1=Nc2cc(C(=O)NCCCOC)ccc2Sc2ccccc21	G9a block inconclusive
CC(=O)Oc1cccc(N2C(=O)c3cccc4c([N+](=O)[O-])ccc(c34)C2=O)c1	G9a block 40µM
Cc1ccc2nc(NC(=O)C3CCN(S(=O)(=O)c4cccs4)CC3)sc2c1	none
CCOC(=O)N1CCN(CC(=O)c2ccc(O)cc2O)CC1	G9a block inconclusive, BAZ2B inh inconclusive
COc1ccc(C(=O)COC(=O)c2ccc(OC)c(OC)c2)cc1OC	none
CCC(=O)N1CCc2cc(S(=O)(=O)NC(Cc3ccccc3)C(=O)NCc3ccccc3OC)ccc21 (stereo not given)	none (no result: BAZ2B inh)
COc1ccc(OCc2nnc3n2N=C(c2ccc(C)cc2)CS3)cc1	G9a block inconclusive
Cc1cc(Cl)ccc1OCC(=O)N(Cc1ccco1)Cc1ccccc1F	none
O=C(CCNc1cccc(F)c1)c1cccc([N+](=O)[O-])c1	G9a block 7.1µM, JMJD2A Tudor inconclusive, BAZ2B inh 35µM
COc1ccccc1NC(=O)c1cnc2c(-c3ccccc3)c(C)nn2c1C	none
C/C=C/c1ccc(Oc2nnnn2-c2ccc(C(=O)O)cc2)c(OC)c1	G9a block inconclusive
Cc1ccc(S(=O)(=O)NNC(=O)c2sc(NS(=O)(=O)c3ccccc3)nc2C)cc1	GLS inhibitor inconclusive
Nc1ccc2c(c1)Cc1c(F)cccc1-2	none (no result: G9a block, BAZ2B inh)
C/C(=N\NC(=O)c1cccc([N+](=O)[O-])c1)c1cccs1	none
C[n+]1ccccc1/C=C/c1c(F)cccc1F	G9a block 25.1µM, JMJD2A Tudor inconclusive, BAZ2B inh 8.91µM
O=C(CNC(=O)c1ccc(Br)o1)Nc1ccc(F)c(S(=O)(=O)N2CCOCC2)c1	G9a block 45µM
